Assay results reported in PubChem BioAssay AID684 (PCMD, 2007).
The campaign covered roughly 62,000 compounds. About 95 (0.2%) were called active. Shown is part of a subset that was picked to be rich in actives. Values without a mark were called inactive. No stated cut-off is given here; in the data, active means inhibition above about 20% (passing the limit was not always enough); inactive means the rest.

What follows are compounds tested against Coagulation factor XII (Homo sapiens) (UniProt P00748) (assay: human factor XIIa inhibitors, primary screen, biochemical, pooled compound mixtures, fluorogenic substrate (AID 684;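 further: 0% = enzyme without compound and 100% = no enzyme blank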)). Details: purified FXIIa, at 5 µM, stronger effect = higher value.
Chain of Coagulation factor XII (Homo sapiens) (P00748 20-372 limits assumed): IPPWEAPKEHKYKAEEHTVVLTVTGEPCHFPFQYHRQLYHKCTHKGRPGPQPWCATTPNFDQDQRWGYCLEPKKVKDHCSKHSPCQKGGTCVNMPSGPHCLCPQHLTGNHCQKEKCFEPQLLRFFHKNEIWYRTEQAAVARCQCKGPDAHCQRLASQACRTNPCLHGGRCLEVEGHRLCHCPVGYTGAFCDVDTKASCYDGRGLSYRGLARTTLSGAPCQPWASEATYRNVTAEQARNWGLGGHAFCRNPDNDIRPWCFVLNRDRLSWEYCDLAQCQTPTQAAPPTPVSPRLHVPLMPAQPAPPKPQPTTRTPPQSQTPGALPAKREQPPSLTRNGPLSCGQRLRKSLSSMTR
Chain of Coagulation factor XII (Homo sapiens) (P00748 373-615 limits assumed): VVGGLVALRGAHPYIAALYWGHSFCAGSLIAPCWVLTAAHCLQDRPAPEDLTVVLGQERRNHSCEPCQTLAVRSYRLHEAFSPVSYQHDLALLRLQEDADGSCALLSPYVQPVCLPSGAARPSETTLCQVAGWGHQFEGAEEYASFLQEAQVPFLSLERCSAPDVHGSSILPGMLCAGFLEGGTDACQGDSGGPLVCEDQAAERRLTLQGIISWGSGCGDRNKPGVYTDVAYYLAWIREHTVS
With `CCCCC(=O)N(c1ccc(OC)cc1)C1C=CS(=O)(=O)C1` (centres undefined) the inhibition was 4.62%. With `CC(Sc1sc(=S)sc1SC(C)C(=O)O)C(=O)O` (centres undefined) the inhibition was 0.39%. `Cc1nnc(SCc2cc(=O)[nH]c(N3CCN(Cc4ccccc4)CC3)n2)s1` showed an inhibition of 2.33%. Compound `CCc1nnc(NS(=O)(=O)c2ccc(NS(=O)(=O)c3ccccc3)cc2)s1` has an inhibition of -2.69%. `O=C1Nc2ccccc2C12Nc1ccccc1S2` (centres undefined) gave an inhibition of -1.23%. In the case of `COc1ccc(-n2ncc3c(N4CCCc5ccccc54)ncnc32)cc1`, the inhibition is reported as -15%. `N#CC(C(=O)c1ccc(S(=O)(=O)N2CCCCCC2)cc1)c1nc2ccccc2[nH]1` (centres undefined) was tested, and the inhibition was -9.55%. For `CCC(Sc1nncn1C)C(=O)Nc1nnc(-c2ccc(Cl)cc2)s1` (centres undefined), the inhibition was 15.7%. In the case of `CCOC(=O)c1cc2c(n(-c3ccc(C)cc3)c1=O)CCCC2=O`, the inhibition is reported as 6.98%. `CCOc1ccc(CCNC(=O)C2CCN(c3ccc(N4CCOCC4)nn3)CC2)cc1OCC` was tested, and the inhibition was -15.4%. With `COc1ccc(CC(NC(C)=O)C(=O)NC2CCN(C(=O)Nc3ccc(C#N)cc3)CC2)cc1OC` (centres undefined) the inhibition was -19%. With `COc1cccc(Oc2ccc(N)cc2)c1` the inhibition was -12.6%. Work on `CCc1nc(C)cn1S(=O)(=O)c1cc(OC)c(C)cc1C` yielded an inhibition of 9.21%. For `c1ccc(-c2noc(-c3cccs3)n2)nc1`, the inhibition was 3.97%. With `COc1cccc(NC(=O)CN(C)S(=O)(=O)c2ccc(C)cc2)c1` the inhibition was 23% (active). Compound `O=c1[nH][nH]c(=O)c2cc(N3CCCC3)ccc12` has an inhibition of 10.2%. Compound `O=C(c1ccc(-n2cnnn2)cc1)N1CCN(C(c2ccccc2)c2ccccc2)CC1` has an inhibition of 1.76%. Compound `CC1CCC(NC(=O)c2ccc(N3CCCC3=O)cc2)CC1` (centres undefined) has an inhibition of -12.2%. `COC(=O)c1cc(C(=O)OC)cc(N2C(=O)CC(N3CCN(c4ccccc4)CC3)C2=O)c1` (centres undefined) gave an inhibition of 7.93%. `CC(c1ccco1)N(C(=O)c1ccc(S(=O)(=O)N2CCCCC2)cc1)c1ccccn1` (centres undefined) gave an inhibition of 12%. Work on `CCS(=O)(=O)n1nc(-c2ccccc2)nc1SCc1ccccc1` yielded an inhibition of 6.08%. In the case of `CCOc1ccc(CCNC(=O)C(CC)n2nc(C)n3c(cc4sccc43)c2=O)cc1OCC` (centres undefined), the inhibition is reported as 8.5%. `Cn1c2c(c(=O)n(C)c1=O)CN(Cc1ccco1)CN2` showed an inhibition of -0.485%. Work on `O=S(=O)(c1ccccc1)N(CC(O)CN1CCCCC1)c1ccccc1` (centres undefined) yielded an inhibition of 10.6%. Work on `COC(=O)CSc1nc(C2CC2)nc2ccccc12` yielded an inhibition of -5.91%. Compound `CCCOC(=O)c1[nH]c2c(c1C)C(=O)CC(c1cc(OC)c(OC)c(OC)c1)C2` (centres undefined) has an inhibition of 3.98%. In the case of `COc1ccc(C2/C(=C(/O)c3ccccc3)C(=O)C(=O)N2c2ncccn2)cc1OC` (centres undefined), the inhibition is reported as 2.12%. `COCC(C)N=CC1=C(O)CC(C)(C)CC1=O` (centres undefined) gave an inhibition of 3.32%. `CCOCC(=O)NCc1ccc2c(c1)cc(C)n2C` gave an inhibition of 5.58%. `C=CCn1c(=O)c2ccccc2n2c(SCC(=O)N3CCCc4ccccc43)nnc12` showed an inhibition of -6.74%. For `COC(=O)C1=C(C)Nc2ncnn2C1c1ccco1` (centres undefined), the inhibition was 15.1%. In the case of `Brc1ccc(OCCn2ccnc2)cc1`, the inhibition is reported as 10.3%. `CCOC(=O)N1CCN(CC(=O)c2c(C)[nH]c3ccccc23)CC1` showed an inhibition of 8.99%. With `CCOc1ccc2[nH]c(=O)c(CN(CCCO)C(C)=O)cc2c1` the inhibition was -3.55%. `Cc1ccnc(SCCn2c(N(C)Cc3ccccc3)nc3c2c(=O)n(C)c(=O)n3C)n1` was tested, and the inhibition was 5.5%. `Cc1noc(C)c1S(=O)(=O)N(CC(=O)NCc1ccc(Cl)cc1)c1ccc2c(c1)OCO2` showed an inhibition of -1.99%. With `CCOC(=O)c1cccc(NC(=O)CCn2nnc3ccccc32)c1` the inhibition was -0.18%. Compound `O=C(c1cc(-c2ccc(O)cc2)on1)N1CCCc2ccccc21` has an inhibition of 3.9%. `CCCCOC(=O)Nc1nccs1` gave an inhibition of 0.87%. `COCCNC(=O)c1ccccc1-c1nc(-c2ccccc2Cl)no1` showed an inhibition of 6.16%. With `CCC(C)Sc1nc2c(c(=O)[nH]c(=O)n2C)n1CC(O)COc1cccc2ccccc12` (centres undefined) the inhibition was -0.685%. `CCO/C([O-])=N/c1c[n+](N2CCOCC2)no1` showed an inhibition of 3.21%. With `Cc1ccc(-n2ncc3c2ncn2nc(-c4ccco4)nc32)c(C)c1` the inhibition was 0.945%. In the case of `C=CCNC(=O)CCCC(=O)NCC=C`, the inhibition is reported as 0.65%. In the case of `O=C(CN1C(=O)COc2ccccc21)NCCN1CCc2ccccc2C1`, the inhibition is reported as 2.87%. In the case of `CCCS(=O)(=O)N1CCCC(C(=O)NCCN2CCCCC2C)C1` (centres undefined), the inhibition is reported as 1.05%. For `CC12CCC(C(=O)N3CCN(c4ncccn4)CC3)(c3nc4ccccc4nc31)C2(C)C` (centres undefined), the inhibition was 11.8%. With `COc1ccccc1C(=O)C(O)c1ccccc1OC` (centres undefined) the inhibition was 5.88%. With `Cc1cc(C)c(C#N)c(SCS(=O)c2ccc(C(C)(C)C)cc2)n1` (centres undefined) the inhibition was 4.64%.
